Measured values from PubChem BioAssay AID2314 (National Center for Advancing Translational Sciences (NCATS), 2010).
The whole screen tested about 300,000 compounds, of which about 37,000 (12%) were called active. Rule as the data show it: active = max response mostly above about 13% (no sharp cut-off); inactive = mostly below about 14%. The full list was thinned out, with actives kept by preference.

assay: Cycloheximide Counterscreen for Small Molecule Inhibitors of Shiga Toxin; settings: cell reporter, cycloheximide protein synthesis inhibition counterscreen; hits give high values; also: read at 38.3 µM for the half of the compounds with a filed dose; 0% is about no effect

Row | Compound | max response
1 | Cc1cccc(NC(=O)C2CCN(S(=O)(=O)c3cccc4cccnc34)CC2)c1 | -2.32% (inactive)
2 | O=C(c1ccc(F)cc1)N1CCCC(c2nc(-c3cccs3)no2)C1 (centres undefined) | 20.3% (inactive)
3 | CC/C(=N\NC(=O)c1ccccc1O)c1c(O)n(Cc2ccccc2)c(=O)[nH]c1=O | 23% (active)
4 | CCN(CC)C(=O)CSc1nnc(-c2ccc(S(=O)(=O)NCc3ccccc3Cl)cc2)o1 | -0.581% (inactive)
5 | CCCc1cc(=O)[nH]c(SCC(=O)c2cc(C)n(CCC)c2C)n1 | 7.55% (inactive)
6 | O=C(CSc1ncnc2c1oc1ccccc12)NC1CCCC1 | 13.3% (active)
7 | COc1ccc(C(=O)C2CN(C)CC2C(=O)c2ccc(OC)cc2)cc1 (centres undefined) | 19% (active)
8 | COc1ccc([N+](=O)[O-])cc1C1NN=C(c2cccc3ccccc23)S1 (centres undefined) | -2.19% (inactive)
9 | Cc1cc(S(=O)(=O)NCc2ccccn2)c(Cl)cc1Cl | -3.82% (inactive)
10 | Cn1sc(=O)c2cc(S(=O)(=O)NC3CC3)ccc21 | -2.97% (inactive)
11 | O=C(N/N=C/c1ccc(OCc2ccccc2)cc1)c1ccc(O)cc1 | 18.7% (inactive)
12 | CCN1/C(=C/C(=S)Nc2ccccc2)Sc2ccccc21 | 44.5% (active)
13 | CC(C)C(=O)Nc1nnc(SCC(=O)N2C(C)CCCC2C)s1 (centres undefined) | 1.12% (inactive)
14 | O=C(C1CCCN(S(=O)(=O)c2ccc([N+](=O)[O-])cc2)C1)N1CCCCC1 (centres undefined) | 1.11% (inactive)
15 | CCOC(=O)c1cnc(SCC(=O)Nc2ccccc2C(=O)OC)nc1N | -1.91% (inactive)
16 | COC(=O)c1ccccc1SC1CC(=O)N(c2cccc(C)c2)C1=O (centres undefined) | -2.47% (inactive)
17 | Cc1cccc(-n2c(C)cc(/C=N\NC(=O)c3cccs3)c2C)c1 | 56.1% (active)
18 | O=Cc1c(Nc2ccccc2Cl)nc2ccccn2c1=O | -2.35% (inactive)
19 | Cc1ccnc(NC(=O)CCNS(=O)(=O)c2ccc(C)c(C)c2)c1 | 47.8% (active)
20 | CN(C)c1ccc(C=C2C(=O)OC3(CCCC3)OC2=O)cc1 | 0.693% (inactive)
21 | O=C(COc1ccc(Cl)cc1)Nc1ccccc1CO | 19.6% (active)
22 | O=C(Nc1ccc2sc3ccccc3c(=O)c2c1)c1ccccc1Cl | 40.4% (active)
23 | CCCCOc1ccc(CSC(=N)N)cc1[N+](=O)[O-] | -3.27% (inactive)
24 | Cc1ccc(-c2csc(-c3cc(C)on3)n2)cc1 | 17% (active)
25 | O=C(CCc1ccccc1)Nc1cccc(-c2nnc(-c3ccco3)o2)c1 | 1.83% (inactive)

Row | Compound | max response
26 | COc1ccc(CCNC(=O)c2c(C)nn(-c3ccccc3)c2Cl)cc1 | -2.65% (inactive)
27 | COc1ccc(CCNC(=O)C(Sc2ccccn2)c2ccccc2)cc1OC (centres undefined) | -1.92% (inactive)
28 | COc1cccc(CNC(=O)CCC2CCCN(C(=O)c3ccoc3C)C2)c1 (centres undefined) | 5.76% (inactive)
29 | COc1cccc(-c2cccc(NC(=O)C3CCN(C4CCC4)CC3)c2)c1 | -2.09% (inactive)
30 | COC(=O)c1ccc(/C=N\n2c(C)nnc2C)cc1 | -2.39% (inactive)
31 | COc1ccc(C(=O)Nc2c(N)nc(SCC(=O)Nc3ccc(C(C)=O)cc3)[nH]c2=O)cc1 | 0.562% (inactive)
32 | CN1CCN(S(=O)(=O)c2cccc(C(=O)N3CCc4ccccc43)c2)CC1 | -1.65% (inactive)
33 | COc1cc(OC)cc(C(=O)N[C@H](C(=O)OCC(=O)NC(C)c2ccccc2)C(C)C)c1 (some centres undefined) | 6.33% (inactive)
34 | COC(=O)/C=C/C(=O)NCc1ccco1 | -1.68% (inactive)
35 | CN1/C(=C\C=C2\N=C(c3ccc(F)cc3)OC2=O)C(C)(C)c2ccccc21 | -1.91% (inactive)
36 | Cn1nccc1C(=O)NC1CCCc2c1cnn2-c1ccccc1F (centres undefined) | -0.344% (inactive)
37 | CCc1c(C)sc(NC(=O)/C=C/c2ccc3c(c2)OCO3)c1C(=O)OC | 16.3% (inactive)
38 | COCCNC(=O)c1ccc2nc(Cc3ccc(OC)c(OC)c3)oc2c1 | 32% (active)
39 | Cc1ccc(C(=O)NC2CC(C)(C)NC(C)(C)C2)c(C)c1 | -4.92% (inactive)
40 | COc1ccc(S(=O)(=O)n2nc(C)c(S(=O)(=O)N3CCOCC3)c2C)cc1 | -1.99% (inactive)
41 | O=C(Nn1cnc2ccccc2c1=O)c1ccccc1 | 18% (inactive)
42 | O=C(CSc1cccc2cccnc12)N/N=C/c1cccnc1 | 31.6% (inactive)
43 | CC(C)c1cc(C(=O)O)n[nH]1 | 10.8% (inactive)
44 | CC(Oc1ccc(Cl)cc1Cl)C(=O)/C=C/N(C)C (centres undefined) | 2.24% (inactive)
45 | COc1ccc(NC(=O)c2sc(N)nc2-c2ccccc2)cc1 | 1.95% (inactive)
46 | O=C(CCS(=O)(=O)c1ccc(Br)cc1)NCCc1ccc(Cl)cc1 | -3.3% (inactive)
47 | CCOC(=O)/C(N=Nc1cc(C(=O)O)cc(C(=O)O)c1)=C(\O)CCl | -1.38% (inactive)
48 | O=S(=O)(NC1CCCC1)c1ccc(-n2cnnn2)cc1 | -3.31% (inactive)
49 | O=C(OCC(=O)c1cccs1)C1=COCCO1 | 51.4% (active)
